# Test results published in PubChem BioAssay (NCATS).
# Values joined by “and” are separate entries in the source; they are usually repeats but may differ in a detail not shown here. Equal entries are not always repeated. Records with an inconclusive call do not appear. A call without a number means that no potency is given here. Values without a mark were called inactive. Active and inactive are the calls of the source. Calls come from the whole dose curve; as a rule, active = well fitted curve in the direction sought with a large enough effect; inconclusive = small, poorly fitted or top-dose-only effect, or another doubt; inactive = no such curve, though single readings can be large; an effect the other way counts as inactive or inconclusive. Where a SMILES comes first, the peptide text is derived from it. [ ]: non-standard residue; d: D form. pGlu = O=C1CC[C@@H](C(=O)O)N1; Thz = O=C(O)[C@@H]1CSCN1
# What was measured:
# [1] = test system: Zika virus NS2B-NS3 protease (unlinked complex); experiment: Primary screen GU Rhodamine qHTS for Zika virus inhibitors: Unlinked NS2B-NS3 protease assay (AID 1347159); note: nearly all actives have a fitted effect of over 60% in size; note: potency is the fitted concentration of half-maximal effect
# Procedure, shortened: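 In dose–response format, inhibition of unlinked protease (25 nM) was measured with 1.5 microM bis-peptide Rhodamine110 substrate. Aprotinin served as the intraplate control.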
# [2] = test system: Zika virus NS2B-NS3 protease (linked construct); experiment: Primary screen NINDS Rhodamine qHTS for Zika virus inhibitors (AID 1347160); note: nearly all actives have a fitted effect of over 55% in size
# Procedure, shortened: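 Each compound, titrated, sat 15 min with 25 nM linked protease before 1.5 microM Rhodamine110 substrate went in. Fluorescence gain over the next 15 min, in pH 8.0 Tris with Tween 20, gave Hill-fitted curves.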
# [3] = Confirmatory screen NINDS Rhodamine qHTS for Zika virus inhibitors (AID 1347161); note: nearly all actives have a fitted effect of over 60% in size; note: potency is the fitted concentration of half-maximal effect;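 for activity change, negative = inhibition: purified Zika NS2B-NS3 protease with linked NS2B cofactor domain and Rhodamine110 peptide substrate; series mostly up to about 110 µM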
# Procedure, shortened: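 qHTS dose-response: 25 nM linked protease, pH 8.0 Tris/Tween buffer, cpd titration, 15 min RT preinc, 1.5 microM Rhod110 peptide, 15 min reaction (~15% conversion), Ex480/Em540; 4-parameter Hill fit.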
# [4] = Vero cells viability qHTS for Zika virus inhibitors (AID 1347167)
# Procedure, shortened: (§1)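 qHTS titration; 24-48 h compound exposure, 37 degrees C/5% CO2; DMEM, 4% FBS; CellTiter Glo ATP luminescence.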
# [5] = Confirmatory screen GU Rhodamine qHTS for Zika virus inhibitors qHTS (AID 1347157); settings: purified enzyme assay, Rhodamine110 substrate fluorescence, 15 min; note: potency is the fitted concentration of half-maximal effect; nearly all actives have a fitted effect of over 70% in size
# Procedure, shortened: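 Compounds, tested up to 114 microM, were incubated for 15 minutes with 25 nM unlinked NS2B-NS3 protease at pH 8.0. Cleavage of 1.5 microM Rhodamine110 substrate was then followed by fluorescence for 15 minutes.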
# [6] = ZIKV-mCherry secondary qHTS for Zika virus inhibitors (AID 1347158); note: top concentration of the series differs between compounds
# Procedure, shortened: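 Percent infection is the share of Hoechst-identified Vero nuclei with mCherry signal above 450 RFU (3 SD over negative controls). Cells were infected with recombinant ZIKV-mCherry at MOI 1 after compound addition and imaged 48–72 h later.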
# [7] = test system: Zika virus NS2B-NS3 protease (linked); experiment: 384 well plate NINDS AMC confirmatory qHTS for Zika virus inhibitors (AID 1347163); settings: Recombinant NS2B-NS3 protease, Ac-VKTGKR-AMC fluorescence; note: potency is the fitted concentration of half-maximal effect; nearly all actives have a fitted effect of over 50% in size
# Procedure, shortened: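 Fluorescence at 355/460 nm was read after 25 minutes of cleavage of 30 microM Ac-VKTGKR-AMC at room temperature, in the dark. Before substrate addition, compounds (up to 1 mM final) sat ~15 minutes with 5, 30 or 60 nM linked protease. Signals were normalized to no-enzyme and no-inhibitor wells.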
# [8] = biological target: Lysine-specific demethylase 5B (Homo sapiens) (UniProt Q9UGL1); experiment: Optimization screen for KDM5B Histone Demethylases FDH coupled qHTS against the LOPAC library (AID 1347166)
# Procedure, shortened: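 KDM5BDeltaAP (200nM final) in 50mM HEPES pH 7.5, 0.01% Tween-20 was preincubated with compound for 10 min at room temperature. A substrate mix of 12.5uM H3K4Me3, 25uM a-ketoglutarate, ascorbate, Fe2+, NAD+ and formaldehyde dehydrogenase was then added. NADH fluorescence (340/450 nm) was read initially and after 30 min.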
# [9] = Tertiary RLuc qRT-PCR qHTS assay for Zika virus inhibitors (AID 1347169); note: top concentration of the series differs between compounds; nearly all actives have a fitted effect of over 55% in size
# Procedure, shortened: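 Luminescence read-out: live-cell Renilla luciferase substrate applied to infected Vero cells, signal measured after 1-1.5 hrs. Cells had received compound before ZIKV-RLuc (Cambodian strain, MOI 1-2) infection and were incubated 48-72 hrs at 37 degrees C.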
# [10] = HepG2 cells viability qHTS for Zika virus inhibitors (AID 1347168)
# Procedure, shortened: as §1
# [11] = test system: Zika virus NS2B-NS3 protease (linked construct); experiment: 384 well plate NINDS Rhodamine confirmatory qHTS for Zika virus inhibitors (AID 1347164);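 note: fluorescence from protease cleavage of Ac-LKRR-rhodamine 110 substrate; potency is the fitted concentration of half-maximal effect; nearly all actives have a fitted effect of over 65% in size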
# Procedure, shortened: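 Fluorescence read at ex 485 nm/em 538 nm, 25 min after adding 10 microM Ac-LKRR-Rd substrate at room temperature in the dark; signal normalized to no-enzyme and no-inhibitor controls. Enzyme final 5, 30 or 60 nM; compounds, ~15 min preincubation.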
# Lysine-specific demethylase 5B (Homo sapiens), sequence (Q9UGL1 whole entry, looked up): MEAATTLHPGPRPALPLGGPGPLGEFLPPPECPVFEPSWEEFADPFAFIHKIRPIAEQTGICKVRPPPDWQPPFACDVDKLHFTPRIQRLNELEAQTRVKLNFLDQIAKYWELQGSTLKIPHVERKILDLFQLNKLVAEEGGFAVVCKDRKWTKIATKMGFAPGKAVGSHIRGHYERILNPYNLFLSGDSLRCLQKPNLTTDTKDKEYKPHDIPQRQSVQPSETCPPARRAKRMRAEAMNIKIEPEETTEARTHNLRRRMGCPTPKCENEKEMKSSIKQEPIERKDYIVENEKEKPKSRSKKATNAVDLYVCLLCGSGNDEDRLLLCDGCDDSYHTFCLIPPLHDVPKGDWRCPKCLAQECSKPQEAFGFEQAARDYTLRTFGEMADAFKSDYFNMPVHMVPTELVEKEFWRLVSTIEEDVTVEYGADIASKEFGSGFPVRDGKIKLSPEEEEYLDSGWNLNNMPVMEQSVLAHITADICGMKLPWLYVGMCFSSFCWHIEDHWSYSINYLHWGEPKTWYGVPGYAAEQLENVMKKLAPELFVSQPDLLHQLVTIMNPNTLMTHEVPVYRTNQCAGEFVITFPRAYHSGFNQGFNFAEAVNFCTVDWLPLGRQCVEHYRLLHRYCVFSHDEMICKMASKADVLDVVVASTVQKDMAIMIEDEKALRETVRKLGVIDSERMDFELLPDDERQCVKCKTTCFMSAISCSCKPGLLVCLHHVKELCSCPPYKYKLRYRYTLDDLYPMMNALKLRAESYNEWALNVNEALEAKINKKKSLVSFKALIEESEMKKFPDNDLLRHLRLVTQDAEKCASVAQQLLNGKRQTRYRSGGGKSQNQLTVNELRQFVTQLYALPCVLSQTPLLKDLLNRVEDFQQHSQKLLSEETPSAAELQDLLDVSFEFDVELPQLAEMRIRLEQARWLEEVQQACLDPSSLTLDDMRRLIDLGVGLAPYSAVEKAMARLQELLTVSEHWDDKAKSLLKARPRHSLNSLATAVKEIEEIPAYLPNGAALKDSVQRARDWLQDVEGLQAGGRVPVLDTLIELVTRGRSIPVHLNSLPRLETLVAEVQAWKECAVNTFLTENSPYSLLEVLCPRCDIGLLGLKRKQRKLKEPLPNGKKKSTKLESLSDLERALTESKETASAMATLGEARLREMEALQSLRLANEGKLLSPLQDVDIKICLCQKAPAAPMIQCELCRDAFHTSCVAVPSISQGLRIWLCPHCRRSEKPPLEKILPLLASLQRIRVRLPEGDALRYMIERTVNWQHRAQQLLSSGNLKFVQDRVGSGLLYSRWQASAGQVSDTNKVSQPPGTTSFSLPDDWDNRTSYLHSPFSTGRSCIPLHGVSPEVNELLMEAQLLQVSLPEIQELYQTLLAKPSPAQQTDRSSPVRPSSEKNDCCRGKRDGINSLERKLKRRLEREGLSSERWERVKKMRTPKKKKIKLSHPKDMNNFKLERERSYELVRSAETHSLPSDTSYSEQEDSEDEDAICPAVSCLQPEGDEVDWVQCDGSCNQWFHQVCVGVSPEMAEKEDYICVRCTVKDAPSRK
compound,measurement,setting,value
O=C1CC[C@@H](C(=O)N2CSC[C@H]2C(=O)O)N1 ([pGlu]-[Thz]-OH),Potency,[1],inactive
same,Potency,[2],inactive
CC(=O)O[C@H]1C[C@@]2(C)[C@@H](C[C@@H](O)[C@H]3[C@@]4(C)CC[C@@H](O)[C@@H](C)[C@@H]4CC[C@@]32C)/C1=C(\CCC=C(C)C)C(=O)O,Potency,[1],inactive
same,Potency,[2],inactive
CC1(C)S[C@@H]2[C@H](NC(=O)[C@H](N)c3ccc(O)cc3)C(=O)N2[C@H]1C(=O)O,Potency,[1],inactive
same,Potency,[2],inactive
COC(=O)C1=C(C)NC(C)=C(C(=O)OC)C1c1cccc(NC(=O)NCCCN2CCC(c3cccc(OC)c3)CC2)c1,Potency,[1],inactive
same,Potency,[2],inactive
same,Potency,[3],inactive
same,outcome,[4],inactive
COC(=O)[C@H]1[C@H]2C[C@@H]3c4[nH]c5cc(OC)ccc5c4CCN3C[C@H]2C[C@@H](OC(=O)/C=C/c2cc(OC)c(OC)c(OC)c2)[C@@H]1OC,Potency,[1],inactive
same,Potency,[2],inactive
Cc1ccc2c(n1)Oc1ccc(C(C)C(=O)OCC(=O)N(C)C)cc1C2 (stereo not drawn),Potency,[1],inactive
same,Potency,[2],inactive
O=C(O)Cc1cccc(-c2cc(CCCCCCc3ccc(O[C@H]4O[C@H](CO)[C@@H](O)[C@H](O)[C@@H]4O)c(-c4cccc(CC(=O)O)c4)c3)ccc2O[C@H]2O[C@H](CO)[C@@H](O)[C@H](O)[C@@H]2O)c1,"activity change, negative = inhibition",[1],17.6% [at 1.28 µM]
same,"activity change, negative = inhibition",[2],11.1% [at 0.684 µM]
O=C(Nc1cccc(C(=O)Nc2ccc(S(=O)(=O)O)c3cc(S(=O)(=O)O)cc(S(=O)(=O)O)c23)c1)Nc1cccc(C(=O)Nc2ccc(S(=O)(=O)O)c3cc(S(=O)(=O)O)cc(S(=O)(=O)O)c23)c1,Potency,[5],2.82 µM (active) and 1.41 µM (active)
same,outcome,[6],inactive
same,Potency,[3],2 µM (active) and 1.26 µM (active)
same,Potency,[7],22.4 µM (active)
same,outcome,[8],inactive
same,Potency,[9],inactive
CCCCN(CC)c1nc(C)nc2c1c(C)cn2-c1c(C)cc(C)cc1C,Potency,[1],inactive
same,Potency,[2],inactive
same,outcome,[4],inactive
same,outcome,[10],inactive
O=[N+]([O-])c1ccc(CNc2nc(NCc3cccc(C(F)(F)F)c3)nc3nc[nH]c23)cc1,Potency,[1],inactive
same,Potency,[2],inactive
CC(C(=O)O)c1ccc2c(c1)[nH]c1ccc(Cl)cc12 (stereo not drawn),Potency,[1],35.5 µM (active)
O=C(O)CC1CC(c2ccccc2)=NO1 (stereo not drawn),Potency,[1],inactive
same,outcome,[8],inactive
Cc1onc(-c2c(F)cccc2Cl)c1C(=O)N[C@@H]1C(=O)N2[C@@H]1SC(C)(C)[C@@H]2C(=O)O,Potency,[1],inactive
same,Potency,[2],inactive
CN1[C@@H]2CC[C@H]1CC(OC(c1ccccc1)c1ccccc1)C2 (stereo partly drawn),Potency,[1],inactive
same,Potency,[2],inactive
CS(=O)(=O)c1ccc(-n2nc(C(F)(F)F)cc2-c2ccc(F)cc2)cc1,Potency,[1],inactive
same,Potency,[2],inactive
O=C(O)[C@H](CC(=O)N1C[C@H]2CCCC[C@H]2C1)Cc1ccccc1,Potency,[2],inactive
CCNC(=O)[C@H]1O[C@@H](n2cnc3c(N)nc(NCCc4ccc(CCC(=O)O)cc4)nc32)[C@H](O)[C@@H]1O,Potency,[1],inactive
same,Potency,[2],inactive
COc1cc(/C=C/C(=O)N2CCN(CC(=O)N3CCCC3)CC2)cc(OC)c1OC,Potency,[1],inactive
same,Potency,[2],inactive
CN(C)[C@@H]1C(=O)C(C(=O)NCN2CCCC2)=C(O)[C@@]2(O)C(=O)C3=C(O)c4c(O)cccc4[C@@](C)(O)C3C[C@@H]12 (stereo partly drawn),outcome,[6],inactive
same,Potency,[7],0.891 µM (active)
same,Potency,[11],44.7 µM (active)
CC1(C)[C@@H](O[C@H]2O[C@H](C(=O)O)[C@@H](O)[C@H](O)[C@H]2O[C@@H]2O[C@H](C(=O)O)[C@@H](O)[C@H](O)[C@H]2O)CC[C@]2(C)[C@H]3C(=O)C=C4[C@@H]5C[C@@](C)(C(=O)O)CC[C@]5(C)CC[C@@]4(C)[C@]3(C)CC[C@@H]12,Potency,[2],inactive
CCNc1nc2c(ncn2[C@H]2C[C@H](O)[C@@H](CO)O2)c(=O)[nH]1,Potency,[1],inactive
same,Potency,[2],inactive
O=C(Nc1ccc2[nH]ncc2c1)C1CCC1,Potency,[1],inactive
same,Potency,[2],inactive
C/C(=N\O)c1ccc(OCC(=O)N2CCCCC2)cc1,Potency,[1],inactive
same,Potency,[2],inactive
CC(=O)SCC(CC(=O)c1ccc(C)cc1)C(=O)O (stereo not drawn),Potency,[1],inactive
same,Potency,[2],inactive
CC(=O)c1ccc(OCC(=O)N2CCCCC2)cc1,Potency,[1],inactive
same,Potency,[2],inactive
COc1ccc(/C=C/C(=O)Nc2ccccc2C(=O)O)cc1OC,Potency,[1],inactive
same,Potency,[2],inactive
same,outcome,[8],inactive
CN1[C@@H]2CC[C@H]1CC(OC(=O)C(CO)c1ccccc1)C2 (stereo partly drawn),Potency,[1],inactive
same,Potency,[2],inactive
CCN(CC)CCCCNc1ncc2cc(-c3c(Cl)cccc3Cl)c(NC(=O)NC(C)(C)C)nc2n1,Potency,[1],inactive
same,Potency,[2],inactive
